# Compounds with a hit are over-represented: about 10% of the library has one in this group of screens.
# ALDH1A1 inh: ALDH1A1 (human) enzyme inhibition. P00352. Purified ALDH1A1, NADH fluorescence, propionaldehyde substrate. Potency, µM (doses to about 75.3 µM), for the others: at the top dose activity, negative = inhibition, actives largely listed as inhibitors. hit rate 7.3% among 220,000;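 further: potency means the concentration at half of the fitted maximal effect; plate controls were no enzyme wells and a reference inhibitor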
# 12-hLO inh: blocks human 12-lipoxygenase activity; P18054; purified 12-hLO, xylenol orange hydroperoxide absorbance; AID 1452; hit rate 0.12% among 150,000; Potency, µM (series often up to 57.1 µM), without a hit: top-dose activity change, negative = inhibition, usual class: inhibitors; active means well fitted inhibition curve with a large enough effect; inconclusive means small, poorly fitted or top-dose-only effect; further: potency means the concentration at half of the fitted maximal effect; nearly all actives have a fitted effect of over 55% in size
# Target sequence (P18054 whole entry, looked up): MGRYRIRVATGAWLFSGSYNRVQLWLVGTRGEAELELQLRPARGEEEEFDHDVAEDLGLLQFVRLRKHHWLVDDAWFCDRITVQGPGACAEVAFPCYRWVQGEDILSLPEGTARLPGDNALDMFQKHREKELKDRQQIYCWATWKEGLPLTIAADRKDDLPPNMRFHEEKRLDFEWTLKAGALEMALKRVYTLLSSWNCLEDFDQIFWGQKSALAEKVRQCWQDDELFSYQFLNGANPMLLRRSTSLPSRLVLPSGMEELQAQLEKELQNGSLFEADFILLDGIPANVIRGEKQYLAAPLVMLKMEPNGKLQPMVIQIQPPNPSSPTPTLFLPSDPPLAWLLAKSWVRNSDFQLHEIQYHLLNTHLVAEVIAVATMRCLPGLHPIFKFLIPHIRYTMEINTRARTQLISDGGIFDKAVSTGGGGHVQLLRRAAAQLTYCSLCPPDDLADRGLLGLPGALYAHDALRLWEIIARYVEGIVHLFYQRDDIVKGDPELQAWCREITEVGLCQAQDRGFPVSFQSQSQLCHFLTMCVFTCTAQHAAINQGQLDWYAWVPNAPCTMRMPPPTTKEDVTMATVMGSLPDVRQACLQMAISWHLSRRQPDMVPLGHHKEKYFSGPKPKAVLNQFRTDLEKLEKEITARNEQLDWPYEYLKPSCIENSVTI
#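 150 nM 12hLO, 25 mM Hepes pH 7.0 + 0.01% Triton X-100; cpd preinc 15 min RT; 40 uM arachidonic acid, 30 min RT; Fe-XO 30 min; A573/A405 ratio as read-out.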
# Lamin A splicing: modulators of lamin A splicing; HeLa LMNA splicing GFP/RFP minigene ratio, 48 h; Potency, µM (top dose mostly 46.1 µM), inactives show top-dose ratio change, negative = inhibition, most hits filed as inhibitors; hit rate 0.01% among 200,000; AID 1487; active means well fitted inhibition curve with a large enough effect in the signal ratio, with a control signal flat, not every such curve was filed as active; inconclusive means small, poorly fitted or top-dose-only effect, or effect the other way, or a change in a side signal; the % refers to the signal ratio; further: potency means the concentration at half of the fitted maximal effect
#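 S3 HeLa stable clones carrying a lamin A-EGFP splicing minigene plus DsRed2 were seeded at 600 cells/well in Opti-MEM with 2% FBS, pin-dosed and incubated 48 h at 37°C. Acumen cytometry (488 nm) gave the GFP/RFP total-intensity ratio.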
# HPGD inh: inhibitors of human 15-hydroxyprostaglandin dehydrogenase (HPGD); purified HPGD, NADH fluorescence kinetic, PGE2 substrate; AID 894; P15428; hit rate 4.3% among 150,000; Potency, µM, without a hit: at the highest dose activity change, negative = inhibition, hits mostly inhibitors; further: potency means the concentration at half of the fitted maximal effect
#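 20 nM HPGD preincubated 15 min at room temperature with compound in 50 mM Tris-HCl pH 8, 0.01% Tween 20. Started with 1 mM NAD+ and 30 uM prostaglandin E2; NADH fluorescence (360/450 nm) read 5 times over 30-s intervals, last minus first.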
# PNC inhibitor: perinucleolar compartment assembly inhibition; PC3M PTB-GFP, PNC prevalence imaging, 16 h; active compounds read low; AID 2417; activity change (PNC), negative = inhibition, % at 10 µM; hit rate 3.1% among 140,000;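 active means readout at or below -70, meaning at least 70% loss of cells showing the perinucleolar compartment, a nuclear body marking cancer cells; inconclusive means readout between -30 and a set limit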;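 further: plate controls were DMSO wells for no effect and camptothecin positive control wells for full effect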
#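 Compounds are pinned in duplicate onto adhered PC3M cells stably expressing GFP-tagged PTB and incubated 16 h at 37 C. Cells are then fixed, nuclei stained with Hoechst, and PNC-positive cells counted.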
# Numbers without * were called inactive; ? = inconclusive; . = no result shown; [ ] = another dose, or the depositor's remark. Unless noted, the call rests on the fitted dose curve; in most records, active means well fitted inhibition curve with a large enough effect (not every such curve was filed as active); inconclusive means small, poorly fitted or top-dose-only effect, or another doubt; inactive means no such curve, though single readings can be large or run the other way. Unless noted, on the % scale 0 is the no-effect control and ±100 the full control effect.
SMILES,ALDH1A1 inh,12-hLO inh,Lamin A splicing,HPGD inh,PNC inhibitor
CCOc1ccc(NC2=NCC(=O)N2CCc2ccccc2)cc1,25µM*,-6%,2%,-12%,?
O=C(O)CSc1ccc(Oc2ccc(SCC(=O)O)cc2)cc1,13µM*,.,11%[46 µM],.,.
N#Cc1ccc(NCC(=O)Nc2ccc3c(c2)OCCO3)cc1,13µM*,.,-5%[46 µM],.,.
CN(C)S(=O)(=O)c1cccc(NC(=O)COC(=O)/C=C/c2ccco2)c1,-7%,-10%,1%,-15%,27
O=C(CCCCn1c(=O)[nH]c2ccsc2c1=O)NCC1CCCO1 (stereo unspecified),-1%,3%,-1%,25µM*,36
Cc1c(C2CCN(CCc3ccccc3)CC2)noc1-c1ccc(Cl)cc1,?,-8%,.,-4%,.
COc1cc(C=O)ccc1OCCCOc1ccc([N+](=O)[O-])cc1,?,-2%,?,-21%,-7
COc1cccc(Cn2c(=O)cnc3cnc(N4CCN(C)CC4)nc32)c1,?,.,-11%,.,.
COc1ccc(S(=O)(=O)N2CCN(C(=O)COc3ccccc3)CC2)cc1,?,.,3%[46 µM],.,.
Cc1csc(N/N=C\c2cccnc2)n1,11µM*,.,.,.,.
COc1ccc(-c2nc3c4ccccc4n(CC(=O)Nc4cc(F)ccc4F)c(=O)n3n2)cc1,.,.,4%[46 µM],.,.
Cc1ccc(Cl)cc1NCc1nnc2n1CCCCC2,.,.,-6%[46 µM],.,.
CCOC(=O)c1c(NC(=O)CSc2nc3c(c(=O)n(C)c(=O)n3C)n2C(C)C)sc(C)c1C,-3%,0%,18%,-6%,?
O=C1OC(O)C(C(Cl)Cl)=C1Cl (stereo unspecified),20µM*,0%,.,-8%,.
CCC1OC(=O)C(C)[C@@H](O[C@H]2C[C@@](C)(OC)C(O)C(C)O2)C(C)[C@@H](O[C@@H]2OC(C)CC(N(C)C)C2O)[C@](C)(O)CC(C)/C(=N\OCOCCOC)[C@H](C)C(O)[C@]1(C)O (stereo partly specified),-1%,2%,.,-2%,.
COc1ccc(C(=O)COC(=O)CNC(=O)c2ccc(OC)cc2)cc1,-7%,.,.,.,.
Cc1nc(NC2CCCCC2)c2nc(-c3ccccc3)n(C(C)CN(C)C)c2n1 (stereo unspecified),?,-3%,.,-29%,.
C#CC[N+]1(CC#Cc2ccccc2)CCOCC1,-31%,2%,4%,-15%,?
CCN(CC)C(=O)CSc1nc2c(sc(=S)n2-c2ccccc2)c(=O)n1Cc1ccco1,10µM*,-4%,?,32µM*,45
ClCc1csc(-c2ccc(Cl)cc2)n1,-9%,0%,8%,-5%,-113*
Cc1ccccc1CSc1nc2cc(C(=O)NC3CCCC3)ccc2c(=O)n1Cc1ccccc1,.,.,-13%[46 µM],.,.
CCOc1ccc2c(c1)c1nnc(SCC(=O)N3CCC(C)CC3)nc1n2C,?,-1%,11%,3.5µM*,?
Cc1ccccc1CS(=O)(=O)c1nnc([C@H](CC(C)C)NC(=O)OC(C)(C)C)o1,0%,-9%,?,13µM*,44
COC(=O)c1ccc(NC(=S)NCCCn2ccnc2)cc1,2%,.,1%[46 µM],.,.
O=C(Nc1ccccc1)N1CC[C@@]2(CCCN(C(=O)c3cc(C(F)(F)F)cc(C(F)(F)F)c3)C2)C1,2%,-1%,.,-4%,.
SMILES,ALDH1A1 inh,12-hLO inh,Lamin A splicing,HPGD inh,PNC inhibitor
CCOC(=O)C1=C(C)N=c2s/c(=C\c3ccc(OCC(=O)O)cc3)c(=O)n2C1c1ccc(OC(C)C)cc1 (stereo unspecified),8%,-6%,?,4.5µM*,-1
N#C/C(=N\Nc1cccc(F)c1)C(=N)N1CCCCCC1,5%,.,?,.,.
CC(=O)OCc1cnc(C)c2oc(=O)c(C(=O)Nc3cccc(F)c3)cc12,.,.,-3%[46 µM],.,.
c1ccc(-c2nc(C3CCCCC3)no2)cc1,3%,2%,-6%,-1%,-7
O=C(c1cnc2nc3ccccc3n2c1)c1cc(F)ccc1O,4.5µM*,.,.,.,.
Cc1ccc(O)c(N=NC2=C(O)CC(C)(C)CC2=O)c1,6.3µM*,-5%,?,-19%,?
CN(C)CCN1C(=O)c2ccccc2N(C)c2ccccc21,-1%,.,?,.,.
COc1ccc(C(=O)c2oc3ccccc3c2NC(=O)COc2ccc(C)cc2)cc1,.,.,-2%[46 µM],.,.
O=C(Oc1ccc2c(-c3ccccc3)cc(=O)oc2c1)c1cccs1,11µM*,-6%,-17%,?,-4
C=CCn1c(/N=C/c2ccc(N(C)C)cc2)nc2ccccc21,4%,-6%,10%,.,?
